# Reference: the supplement of paper PMC9135407
# Counter-ions that a name gives are not always drawn.
# System: primary human hepatic stellate cells (donor 1)
# Experiment: PSMB2 reference mRNA level vs DMSO (fold); higher = more PSMB2 expression
# Conditions: 48 h
# Method: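 Secondary qRT-PCR screen in primary human HSCs (donor 1), 384-well plates, with compounds dispensed in quadruplicate and incubated for 48 h. Cells-to-CT lysates were used for multiplexed TaqMan qPCR of ACTA2 or COL1A1 with PSMB2 as reference. Fold changes versus DMSO come from a linear model (Ct_gene ~ Ct_PSMB2 + plate + chemical). A hit is defined as COL1A1 and ACTA2 FC <0.5 (FDR <0.05) with PSMB2 between 0.2 and 2.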
row,Compound,PSMB2 reference mRNA level
1,CN1CCC(=C2c3ccccc3C=Cc3ccccc32)CC1 [Cyproheptadine] (33.3333 µM),0.904
2,O=C(c1ccc(/C=C/c2n[nH]c3ccccc23)cc1)N1CCNCC1 (33.3333 µM),0.0479
3,Cc1ccc(-c2ccc3c(ccc4sc5c(c43)NC[C@@H](C)NC5=O)n2)cn1 (33.3333 µM),3.41
4,NC1(c2ccc(-c3nc4ccn5c(=O)[nH]nc5c4cc3-c3ccccc3)cc2)CCC1 (11.1 µM),3.72
5,c1cc(OCCN2CCCCC2)cc(-c2n[nH]c3ccc(-c4nnc[nH]4)cc23)c1 (33.3333 µM),0.677
6,C[C@H]1O[C@@H](O[C@H]2[C@@H](O)C[C@H](O[C@H]3[C@@H](O)C[C@H](O[C@H]4CC[C@@]5(C)[C@H](CC[C@@H]6[C@@H]5C[C@@H](O)[C@]5(C)[C@@H](C7=CC(=O)OC7)CC[C@]65O)C4)O[C@@H]3C)O[C@@H]2C)C[C@H](O)[C@@H]1O [Digoxin] (33.3333 µM),1.06
7,CN(C)C/C=C(/c1ccc(Br)cc1)c1cccnc1 [Zimelidine dihydrochloride] (11.1 µM),0.28
8,Cn1cc(C2=C(c3ccc(Cl)cc3Cl)C(=O)NC2=O)c2ccccc21 (33.3333 µM),0.517
9,COC(=O)N[C@H](C(=O)N1CCC[C@H]1c1ncc(-c2ccc(-c3ccc(-c4cnc([C@@H]5CCCN5C(=O)[C@@H](NC(=O)OC)C(C)C)[nH]4)cc3)cc2)[nH]1)C(C)C (33.3333 µM),3.28
10,CC(C)NCCCn1c(Sc2cc3c(cc2I)OCO3)nc2c(N)ncnc21 (33.3333 µM),0.581
